Laboratory results reported in PubChem BioAssay AID1159580 (chemical genetic matrix, 2015).
In all, about 5,500 compounds went through this assay and about 2,000 (36%) were called active. Roughly 18% stayed inconclusive and do not appear here. The list shows a part of the results. A number with no mark means an inactive call. No stated cut-off is given here; in the data, active means normalized growth mostly below about 0.91 (no sharp cut-off); inconclusive means no clear call, values can overlap the other calls; inactive means mostly above about 0.92.

Assay: chemical genetic growth profiling, strain panel (AID 1159580);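 further: tested at 20 µM; growth read once vehicle control cultures reached saturation at 30 °C; 1 = growth at the plate median or of vehicle wells; lower values mean less growth of the strain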
Settings: growth OD

COC(=O)[C@@]1(C)CCC[C@]2(C)c3ccc(O)c(C(C)C)c3CCC12 (stereo partly specified)
normalized growth (S. cerevisiae deletion strains, locus YJR066W, strain TOR1, hits give low values): 0.689 (active) | normalized growth (S. cerevisiae deletion strains, locus YKL009W, strain mrt4, hits give low values): 0.859 (active) | normalized growth (S. cerevisiae deletion strains, locus YKL068W, hits give low values): 0.979 | normalized growth (S. cerevisiae deletion strains, locus YKL085W, strain MDH1 (second series), hits give low values): 0.522 (active) | normalized growth (S. cerevisiae deletion strains, locus YKL085W, strain MDH1, hits give low values): 0.522 (active) | normalized growth (S. cerevisiae deletion strains, locus YKL160W, strain elf1, hits give low values): 0.881 (active) | normalized growth (S. cerevisiae deletion strains, locus YKR001C, strain vps1, hits give low values): 0.231 (active) | normalized growth (S. cerevisiae deletion strains, locus YKR026C, strain gcn3, hits give low values): 0.978 | normalized growth (S. cerevisiae deletion strains, locus YKR091W, strain srl3, hits give low values): 0.976 | normalized growth (S. cerevisiae deletion strains, locus YLL001W, strain dnm1, hits give low values): 0.937 | normalized growth (S. cerevisiae deletion strains, locus YLL026W, hits give low values): 0.843 (active) | normalized growth (S. cerevisiae deletion strains, locus YLL041C, strain sdh2, hits give low values): 0.965 | normalized growth (S. cerevisiae deletion strains, locus YLR027C, strain aat2, hits give low values): 0.354 (active) | normalized growth (S. cerevisiae deletion strains, locus YLR039C, strain RIC1, hits give low values): 0.245 (active) | normalized growth (S. cerevisiae deletion strains, locus YLR058C, strain SHM2, hits give low values): 0.661 (active) | normalized growth (S. cerevisiae deletion strains, locus YLR102C, strain apc9, hits give low values): 0.95 | normalized growth (S. cerevisiae deletion strains, locus YLR113W, strain HOG1, hits give low values): 0.284 (active) | normalized growth (S. cerevisiae deletion strains, locus YLR221C, strain rsa3, hits give low values): 0.619 (active) | normalized growth (S. cerevisiae deletion strains, locus YLR258W, strain gsy2, hits give low values): 0.786 (active) | normalized growth (S. cerevisiae deletion strains, locus YLR262C, strain YPT6 (second series), hits give low values): 0.208 (active) | normalized growth (S. cerevisiae deletion strains, locus YLR268W, strain sec22, hits give low values): 0.85 (active) | normalized growth (S. cerevisiae deletion strains, locus YLR320W, strain mms22, hits give low values): 0.695 (active) | normalized growth (S. cerevisiae deletion strains, locus YLR330W, strain CHS5, hits give low values): 0.662 (active) | normalized growth (S. cerevisiae deletion strains, locus YLR342W, strain FKS1 (second series), hits give low values): 0.42 (active) | normalized growth (S. cerevisiae deletion strains, locus YLR342W, strain FKS1, hits give low values): 0.596 (active) | normalized growth (S. cerevisiae deletion strains, locus YLR357W, strain rsc2, hits give low values): 1 | normalized growth (S. cerevisiae deletion strains, locus YLR370C, strain arc18, hits give low values): 1.01 | normalized growth (S. cerevisiae deletion strains, locus YLR371W, strain rom2, hits give low values): 0.444 (active) | normalized growth (S. cerevisiae deletion strains, locus YLR384C, strain iki3, hits give low values): 0.998 | normalized growth (S. cerevisiae deletion strains, locus YLR418C, strain cdc73, hits give low values): 0.297 (active) | normalized growth (S. cerevisiae deletion strains, locus YML016C, strain PPZ1, hits give low values): 0.889 (active) | normalized growth (S. cerevisiae deletion strains, locus YML032C, strain rad52, hits give low values): 0.732 (active) | normalized growth (S. cerevisiae deletion strains, locus YML120C, strain ndi1, hits give low values): 0.222 (active) | normalized growth (S. cerevisiae deletion strains, locus YML124C, strain tub3, hits give low values): 0.922 (active) | normalized growth (S. cerevisiae deletion strains, locus YMR058W, strain fet3, hits give low values): 0.919 | normalized growth (S. cerevisiae deletion strains, locus YMR078C, strain ctf18, hits give low values): 0.96 | normalized growth (S. cerevisiae deletion strains, locus YMR125W, strain sto1, hits give low values): 0.959 | normalized growth (S. cerevisiae deletion strains, locus YMR129W, hits give low values): 0.96 | normalized growth (S. cerevisiae deletion strains, locus YMR205C, strain PFK2, hits give low values): 0.649 (active) | normalized growth (S. cerevisiae deletion strains, locus YMR223W, strain ubp8, hits give low values): 0.828 (active) | normalized growth (S. cerevisiae deletion strains, locus YMR231W, strain pep5, hits give low values): 0.996 | normalized growth (S. cerevisiae deletion strains, locus YMR263W, strain SAP30, hits give low values): 0.657 (active) | normalized growth (S. cerevisiae deletion strains, locus YMR307W, strain GAS1, hits give low values): 0.509 (active) | normalized growth (S. cerevisiae deletion strains, locus YNL067W, strain RPL9B, hits give low values): 0.903 | normalized growth (S. cerevisiae deletion strains, locus YNL071W, strain lat1, hits give low values): 0.684 (active) | normalized growth (S. cerevisiae deletion strains, locus YNL153C, strain GIM3, hits give low values): 0.788 (active) | normalized growth (S. cerevisiae deletion strains, locus YNL183C, strain NPR1, hits give low values): 0.715 (active) | normalized growth (S. cerevisiae deletion strains, locus YNL209W, strain ssb2, hits give low values): 0.856 (active) | normalized growth (S. cerevisiae deletion strains, locus YNL233W, strain BNI4, hits give low values): 0.563 (active) | normalized growth (S. cerevisiae deletion strains, locus YNL248C, strain rpa49, hits give low values): 0.916 | normalized growth (S. cerevisiae deletion strains, locus YNL250W, strain rad50, hits give low values): 0.934 | normalized growth (S. cerevisiae deletion strains, locus YNL271C, strain bni1, hits give low values): 0.971 | normalized growth (S. cerevisiae deletion strains, locus YNL298W, strain CLA4, hits give low values): 0.883 (active) | normalized growth (S. cerevisiae deletion strains, locus YNL307C, strain MCK1, hits give low values): 0.502 (active) | normalized growth (S. cerevisiae deletion strains, locus YNL322C, strain KRE1 (second series), hits give low values): 0.985 | normalized growth (S. cerevisiae deletion strains, locus YNR049C, strain mso1, hits give low values): 0.964 | normalized growth (S. cerevisiae deletion strains, locus YNR052C, strain pop2, hits give low values): 0.629 (active) | normalized growth (S. cerevisiae deletion strains, locus YOL012C, strain htz1): 0.967 | normalized growth (S. cerevisiae deletion strains, locus YOL147C, strain pex11, hits give low values): 0.681 (active) | normalized growth (S. cerevisiae deletion strains, locus YOR001W, strain rrp6, hits give low values): 0.636 (active) | normalized growth (S. cerevisiae deletion strains, locus YOR061W, strain CKA2, hits give low values): 0.859 (active) | normalized growth (S. cerevisiae deletion strains, locus YOR069W, strain VPS5, hits give low values): 0.854 (active) | normalized growth (S. cerevisiae deletion strains, locus YOR070C, strain gyp1, hits give low values): 0.693 (active) | normalized growth (S. cerevisiae deletion strains, locus YOR080W, strain dia2, hits give low values): 0.715 (active) | normalized growth (S. cerevisiae deletion strains, locus YOR083W, strain WHI5, hits give low values): 0.835 (active) | normalized growth (S. cerevisiae deletion strains, locus YOR106W, strain vam3, hits give low values): 0.373 (active) | normalized growth (S. cerevisiae deletion strains, locus YOR136W, strain idh2, hits give low values): 0.929 | normalized growth (S. cerevisiae deletion strains, locus YOR144C, strain elg1, hits give low values): 0.711 (active) | normalized growth (S. cerevisiae deletion strains, locus YOR184W, strain ser1, hits give low values): 0.355 (active) | normalized growth (S. cerevisiae deletion strains, locus YOR231W, strain MKK1, hits give low values): 0.575 (active) | normalized growth (S. cerevisiae deletion strains, locus YOR265W, strain rbl2, hits give low values): 0.741 (active) | normalized growth (S. cerevisiae deletion strains, locus YOR270C, strain vph1, hits give low values): 0.612 (active) | normalized growth (S. cerevisiae deletion strains, locus YOR290C, strain snf2, hits give low values): 0.776 (active) | normalized growth (S. cerevisiae deletion strains, locus YOR316C, strain cot1, hits give low values): 0.984 | normalized growth (S. cerevisiae deletion strains, locus YPL051W, strain arl3, hits give low values): 0.539 (active) | normalized growth (S. cerevisiae deletion strains, locus YPL055C, strain LGE1, hits give low values): 0.403 (active) | normalized growth (S. cerevisiae deletion strains, locus YPL078C, strain atp4, hits give low values): 0.924 | normalized growth (S. cerevisiae deletion strains, locus YPL106C, strain sse1, hits give low values): 0.505 (active) | normalized growth (S. cerevisiae deletion strains, locus YPL240C, strain hsp82, hits give low values): 0.697 (active) | normalized growth (S. cerevisiae deletion strains, locus YPL256C, strain CLN2, hits give low values): 0.682 (active) | normalized growth (S. cerevisiae deletion strains, locus YPR119W, strain clb2, hits give low values): 0.799 (active) | normalized growth (S. cerevisiae deletion strains, locus YPR141C, strain kar3, hits give low values): 0.987 | normalized growth (S. cerevisiae deletion strains, locus YPR163C, strain tif3, hits give low values): 0.817 (active) | normalized growth (S. cerevisiae deletion strains, locus YPR167C, strain met16, hits give low values): 0.773 (active) | normalized growth (S. cerevisiae deletion strains, strain wtn01, hits give low values): 0.812 (active) | normalized growth (S. cerevisiae strains, strain wild type, hits give low values): 0.458 (active)
